From the supplement of paper PMC4237247

system: HeLa; assay: percent cells in G1/S phase; higher = more G1/S content; conditions: 10 µM; 20 h; hit class: G2/M-phase inhibitor
Protocol: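 HTS of 79,827 drug-like compounds at 10 uM. HeLa cells in 384-well plates were treated for 20 h, fixed, stained with Vybrant DyeCycle Green and scanned on an Acumen eX3 cytometer to give per-well cell cycle profiles. Only G2/M hits (>=67% G2/M) are listed.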

Row | Structure (SMILES) | percent cells in G1/S phase [%]
1 | O=c1[nH]c(/C=C/c2ccccc2F)nc2ccccc12 | 19.2
2 | CC(=O)O[C@H]1C(=O)[C@@]2(C)[C@H]([C@H](OC(=O)c3ccccc3)[C@]3(O)C[C@H](OC(=O)[C@H](O)[C@@H](NC(=O)c4ccccc4)c4ccccc4)C(C)=C1C3(C)C)[C@]1(OC(C)=O)CO[C@@H]1C[C@@H]2O [Paclitaxel] | 16.5
3 | COC(=O)Nc1nc2cc(Sc3ccccc3)ccc2[nH]1 [Fenbendazole] | 26.3
4 | COc1cc(-c2onc3ccc(Cl)cc23)cc(OC)c1OC | 15.6
5 | COC(=O)Nc1nc2ccc(SC(C)C)cc2[nH]1 [Methiazole] | 19.6
6 | CC(=O)Nc1ccc(Nc2nc(-c3c(C)nc4ccccn34)cs2)cc1 | 14.3
7 | COc1ccc(/C=C/c2ccc3cccc(O)c3n2)cc1C | 22.4
8 | COc1ccccc1NC1=CC(=O)CC(c2ccccc2)C1 (centres undefined) | 21.6
9 | O=C(CSc1nc2ccc([N+](=O)[O-])cc2s1)c1ccc(Cl)cc1 | 22.6
10 | O=C(O)c1ccccc1SC1CC(=O)N(c2ccc(Br)cc2)C1=O (centres undefined) | 17.9
11 | CCN(CC)CCN1C(=O)C(=O)C(=C(O)c2ccccc2)C1c1ccccc1F (centres undefined) | 20.9
12 | COC(=O)Nc1nc2cc(C(=O)c3ccccc3)ccc2[nH]1 [Mebendazole] | 22.1
13 | O=c1[nH]c(/C=C/c2ccccc2)nc2ccccc12 | 24.1
14 | COc1cc(NS(=O)(=O)c2ccc(NC(C)=O)cc2)c(OC)cc1Cl | 23.2
